The text below walks through data of paper PMC5540273 (PLoS ONE, 2017).
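Also: KINOMEscan kinase panel screen.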

The assay relates to ABL1-phosphorylated. Particulars: concentration: 1 μM, replicates: in singlicate; n = 1.
In the case of `CSc1nn2c(=O)cc(N3CCOCC3)nc2n1Cc1cccc(Cl)c1Cl` [GSK2347225], the “%Inh” value is recorded as 0%. The value for `CN1CCC(n2cnc(-c3ccc(F)cc3)c2-c2ccnc(NC3CCNCC3)n2)CC1` [SB-229482] was 0%; that for `O=C(c1ccc(-c2cc(-c3c[nH]nc3-c3ccccn3)ccn2)cc1)N1CCCC1` [GW792479] was 59%; that for `Nc1n[nH]c2nnc(-c3ccccc3)cc12` [SB-517389] was 5%. The value for `O=C(Nc1ccccc1)Nc1ccc(Oc2ccc3nccn3n2)cc1` was 18%; that for `O=c1cc(N2CCOCC2)nc2n(Cc3cccc(Cl)c3)ccn12` [GSK2296823] was 7%; that for `Clc1ccc(-c2cc(-c3c[nH]nc3-c3ccccn3)ccn2)cc1` [GW681251] was 0%. The figure for `NC(=O)c1sc(-n2cnc3ccccc32)cc1OCc1ccccc1F` [GSK1024306] is 0%; for `Nc1nc(-c2ccccn2)c(-c2ccnc3ccccc23)s1` [GW548057] it is 26%.

Take `CS(=O)(=O)CCNCc1ccc(-c2ccc3ncnc(Nc4ccc(OCc5ccccc5)c(Cl)c4)c3c2)o1.Cl` [GW574783]: the “%Inh” value worked out at 0%. The figure for `CCCc1ccc(S(=O)(=O)NC2CCN(c3ccnc(Nc4ccc(OC)cc4)n3)C2)cc1` (stereo not shown) [GSK1379737] is 0%.

As to `Nc1nc(-c2cccnc2)c(-c2ccnc3ccccc23)s1` [GW684083], the “%Inh” value worked out at 0%. With `COc1ccc(-c2oc3ncnc(N)c3c2-c2ccc(OC)cc2)cc1` [SB-589132], the “%Inh” value came to 10%. As for `COc1cc2c(Nc3cccc(NC(=O)c4ccccc4)c3)ncnc2cc1OCCCN1CCOCC1` [GSK223810], the “%Inh” value turned out to be 0%. The figure for `CN1c2ccc(-c3ccc(C(=O)NCCO)cc3)cc2-c2[nH]ncc2S1(=O)=O` is 15%; for `CC(C)N1CCC(n2cnc(-c3ccc(F)cc3)c2-c2ccnc(N)n2)CC1` [SB-223132] it is 19%.

With `CC(=O)Nc1n[nH]c2ncc(-c3ccccc3)cc12` [SB-548492], the “%Inh” value came out at 20%. The figure for `Cl.c1ccc(Cn2ccc3cc(Nc4ncnc5ccccc45)ccc32)cc1` [GW275568] is 30%. For `CNc1nccc(-c2c(-c3ccc(F)cc3)ncn2CCCN2CCOCC2)n1` [SB-222516], the “%Inh” value came to 0%. The value for `C[C@@H]1CCN(C(=O)CO)C[C@@H]1N(C)c1ncnc2[nH]ccc12` was 0%; that for `Cn1cc(-c2ccc3c(c2)CCN3C(=O)Cc2cccc(C(F)(F)F)c2)c2c(N)ncnc21` [GSK2606414] was 0%. The figure for `FC(F)(F)c1ccc(-c2cc(-c3c[nH]nc3-c3ccccn3)ccn2)cc1` [GW599550] is 21%.
